Test results from the supplement of paper PMC6555819.

Assays:
Test in all cases: PBM binding z-score (relative to random genomic background probes); higher = stronger binding; sequences stand for … in GC…GCGATTGACAGCGTAGAATGAAGG
[1] = tested on: FXR:RXRa (NR concentration 270 nM, RXRa partner concentration 90 nM)
Procedure, shortened: (§1)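 Ligand-free nuclear receptor dimers were bound for 1 h to custom Agilent 4×180K protein-binding microarrays. Detection used antibodies against each partner (one per run). Binding z-scores rest on regression-normalized fluorescence, with random background probes as the reference.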

[2] = tested on: LXRa:RXRa (NR concentration 270 nM, RXRa partner concentration 90 nM)
Procedure, shortened: as §1

[3] = tested on: LXRa homodimer (NR concentration 270 nM)
Procedure, shortened: as §1

[4] = tested on: LXRb:RXRa (NR concentration 270 nM, RXRa partner concentration 90 nM)
Procedure, shortened: as §1

[5] = tested on: LXRb homodimer (NR concentration 270 nM)
Procedure, shortened: as §1

[6] = tested on: PPARg:RXRa 270nM:90nM, anti-RXR (NR concentration 270 nM, RXRa partner concentration 90 nM)
Procedure, shortened: as §1

[7] = tested on: PPARg:RXRa 30nM:10nM, anti-RXR (NR concentration 30 nM, RXRa partner concentration 10 nM)
Procedure, shortened: as §1

[8] = tested on: PPARg:RXRa 90nM:30nM, anti-RXR (NR concentration 90 nM, RXRa partner concentration 30 nM)
Procedure, shortened: as §1

[9] = tested on: PPARg:RXRa DBDmut IVT, anti-RXR (DBD mutation: RXRa K156A/R161A, NR concentration 270 nM, RXRa partner concentration 90 nM)
Procedure, shortened: as §1

[10] = tested on: PPARg:RXRa IVT, anti-PPARg (NR concentration 270 nM, RXRa partner concentration 90 nM)
Procedure, shortened: as §1

[11] = tested on: PPARg DBDmut:RXRa IVT, anti-PPARg (DBD mutation: PPARg1 K132A/R137A, NR concentration 270 nM, RXRa partner concentration 90 nM)
Procedure, shortened: as §1

[12] = tested on: PPARg DBDmut IVT, anti-PPARg (DBD mutation: PPARg1 K132A/R137A, NR concentration 270 nM)
Procedure, shortened: as §1

[13] = tested on: PPARg homodimer (NR concentration 180 nM)
Procedure, shortened: as §1

[14] = tested on: PXR:RXRa (NR concentration 270 nM, RXRa partner concentration 90 nM)
Procedure, shortened: as §1

[15] = tested on: PXR homodimer (NR concentration 270 nM)
Procedure, shortened: as §1

[16] = tested on: RARa homodimer (NR concentration 270 nM)
Procedure, shortened: as §1

[17] = tested on: RARb:RXRa (NR concentration 270 nM, RXRa partner concentration 90 nM)
Procedure, shortened: as §1

[18] = tested on: PPARa:RXRa (NR concentration 270 nM, RXRa partner concentration 90 nM)
Procedure, shortened: as §1

[19] = tested on: PPARg:RXRa (NR concentration 180 nM, RXRa partner concentration 90 nM)
Procedure, shortened: as §1

[20] = tested on: RARa:RXR (NR concentration 270 nM, RXRa partner concentration 90 nM)
Procedure, shortened: as §1

Sequence	PBM binding z-score [1]	PBM binding z-score [2]	PBM binding z-score [3]	PBM binding z-score [4]	PBM binding z-score [5]	PBM binding z-score [6]	PBM binding z-score [7]	PBM binding z-score [8]	PBM binding z-score [9]	PBM binding z-score [10]	PBM binding z-score [11]	PBM binding z-score [12]	PBM binding z-score [13]	PBM binding z-score [14]	PBM binding z-score [15]	PBM binding z-score [16]	PBM binding z-score [17]	PBM binding z-score [18]	PBM binding z-score [19]	PBM binding z-score [20]
TCTTGTAGGTCAAAGGTTAAGAAAGCCGAAGCCT	7.08	6.11	2.09	5.26	1.73	10.7	11.9	12.2	7.87	8.59	1.61	1.68	3.23	5.44	0.389	0.512	5.12			
CTGAGTAGGTTACGAGGGGGCATTCAGTGCGAAT	1.65	7.17	2.04	6.26		4.41	1.42	3.41	6.01	6.11			1.78	4.54	4.99	0.52	2.26	3.73	4.46	3
TGGAGTAGGTTACGGGGGCATTCAGGGATGAAGA	3.28	3.37	1.38	5.17		6.49	4.07	5.66	6.12	7.33			3.02	3.97	3.87	1.99	3.1	4.73	7.46	3.46
CCGAGTAGGTTACGGGGGGGCATTCAGTGCGAAT	4.53	6.83	3.13	7.21		4.46	2.55	3.84	5.07	5.61			4.19	5.79	7.32	2.21		3.74	4.54	4.18
CTATGTAGGTTAAGGAGGTCATTCAGTTTGAAAG	3.87	4.84	4.54	3.92		5.71	3.14	5.11	7	7.07			2.9	5.67	12	0.704		5.23	6.14	4.51
ATATGTAGGTGAAGGGTCATTCAGGTTGGTTCGC	4.21	4.29	1.74	3.78	1.03	11.2	11.3	12.7	8.51	8.85	6.44	4.69	6.22	5.27	2.24	1.46	3.3			5.79
TCAAGTAGGTTACGGGGGCATTCAGGGATGAAGA	3.28	3.4	1.53	5.4		7.05	6.15	6.95	6.98	7.48			3.45	3.45	2.97	1.26		4.49	7.97	3.18
CCGACTGGGTCAAAGGTTACCATACTCAGTACGA	4.79	4.3	0.367	4.02	-0.508	10.2	9.87	11.1	6.05	7.26	1.18	0.000446	1.89	5.14	-0.223	0.785	4.1		12	
TCGAGTAGGTTAAGGGGGCATTCAGGGATGAAGA	2.95	2.79	1.01	4.58		5.78	3.91	5.72	4.21	4.69			2.85	2.67	1.9	1.41	2.47	3.99	5.19	2.87
TTTAGTTGGTCAAAGGTCACACACTCGAAATGCG	6.28	5.76	3.99	5.54	1.9	10.6	11.3	11.6	4.19	7	2.09	2.08	5.45	6.21	1.61	3.28	5.17			7.55
CGAACTAGGTCAAAGGTCAGTGAAAGGCGACGTA	7.45	6	2.09	5.55	0.335	11.3	12.7	14	8.37	9.1		4.58	5.51		0.306	2.87				
CTATGTAGGTAAAGGGGGTCATTCAGTTTGAAAG	4.07	4.67	2.77	5.98		7.12	4.91	6.93	6.89	7.06			3.59	5.82	10.7	1.83		5.92	7.28	6.13
CCGAGTAGGTTACGAGGGGGCATCCAGTGCGAAT	1.87	6.84	1.45	5.77		3.34	0.797	2.31	4.1	4.45			1.63	4.3	2.67	0.122	2.1	3.24	2.67	2.86
CAAACTAGGTCAAAGGTCAAAATCGAGCCAACCA	8.54	7.06	4.95	7.22	3.3	11.8	13.7	14.5	8.4	9.49	5.76	3.58	5.14	6.99	1.48	2.19	5.94		13.4	8.9
TAGCCTCGGTCATTGGGCCAGTATAGTACGCATC	0.733	0.704	0.605	0.0326	-0.0168	0.0656	-0.712	-0.209	0.608	1.16	-0.424	-0.786	-0.222	-0.491	-0.977	-0.437	2.33		0.597	-0.492
CTTACTGGGCCAAAGGTCATTGATTCCAATGCTC	5.59	5.54	4.28	5.06	0.936	11.2	14.3	13.6	7.41	8.39	2.55	2.05	5.08	5.66	2.72	1.85	4.62			7.06
